# Changes are numbered by the printed parent chain.
# What was measured:
# Experiment in all cases: yeast three-hybrid, YBZ-1, SC-Leu-His + 0.5 mM 3-AT, 4 days
# Details in all cases: tags: N-Gal4 AD-HA kept; label: inside an RPR1-promoter hybrid RNA with tandem MS2 sites; ssRNA
# PUM1 PUF domain R6-QWS = molecular target: T1, PUM1 PUF domain R6-QWS (Homo sapiens, UniProt Q14671 828-1176, N1043Q;Y1044W;Q1047S)
# T1 sequence: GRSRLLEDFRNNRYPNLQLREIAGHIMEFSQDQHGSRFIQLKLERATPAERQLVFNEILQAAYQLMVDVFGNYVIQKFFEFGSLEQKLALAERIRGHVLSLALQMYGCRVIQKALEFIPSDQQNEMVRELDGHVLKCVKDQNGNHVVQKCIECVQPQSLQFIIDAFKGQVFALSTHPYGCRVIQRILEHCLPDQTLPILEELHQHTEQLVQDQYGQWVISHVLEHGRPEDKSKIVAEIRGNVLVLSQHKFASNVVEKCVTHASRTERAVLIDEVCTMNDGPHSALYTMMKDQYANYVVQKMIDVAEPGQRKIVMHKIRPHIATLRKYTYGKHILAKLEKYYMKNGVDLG
# Summary of the method: (§1)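 The interaction score is the logarithmic change in variant frequency from input to selection. It uses log2, with a pseudocount of 1 for absent variants, and frequencies came from PCR-amplified, Illumina-sequenced repeat regions. The libraries were Pumilio-1 PUF domains randomized at the three base-contacting residues per repeat, co-expressed with matching RNA elements in strain YBZ-1 (LexA–MS2 coat fusion, HIS3 reporter). Plating lasted four days on SC-Leu (input) or SC-Leu-His + 0.5 mM 3-AT (selection).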
# PUM1 PUF domain R3-RSG = PUM1 PUF domain R3-RSG (Homo sapiens, UniProt Q14671 828-1176, C935R;R936S;Q939G)
# Summary of the method: as §1
# PUM1 PUF domain R3-RDK = PUM1 PUF domain R3-RDK (Homo sapiens, UniProt Q14671 828-1176, C935R;R936D;Q939K)
# Summary of the method: as §1
# PUM1 PUF domain R3-HRR = PUM1 PUF domain R3-HRR (Homo sapiens, UniProt Q14671 828-1176, C935H;Q939R)
# Summary of the method: as §1
# PUM1 PUF domain R5-HCR = PUM1 PUF domain R5-HCR (Homo sapiens, UniProt Q14671 828-1176, C1007H;R1008C;Q1011R)
# Summary of the method: as §1
# PUM1 PUF domain R5-RGK = PUM1 PUF domain R5-RGK (Homo sapiens, UniProt Q14671 828-1176, C1007R;R1008G;Q1011K)
# Summary of the method: as §1
# PUM1 PUF domain R5-MYG = PUM1 PUF domain R5-MYG (Homo sapiens, UniProt Q14671 828-1176, C1007M;R1008Y;Q1011G)
# Summary of the method: as §1
# PUM1 PUF domain R4-SNI = PUM1 PUF domain R4-SNI (Homo sapiens, UniProt Q14671 828-1176, N971S;H972N;Q975I)
# Summary of the method: as §1
# PUM1 PUF domain R4-DHS = PUM1 PUF domain R4-DHS (Homo sapiens, UniProt Q14671 828-1176, N971D;Q975S)
# Summary of the method: as §1
# PUM1 PUF domain R4-SPY = PUM1 PUF domain R4-SPY (Homo sapiens, UniProt Q14671 828-1176, N971S;H972P;Q975Y)
# Summary of the method: as §1
# PUM1 PUF domain R2-DWL = PUM1 PUF domain R2-DWL (Homo sapiens, UniProt Q14671 828-1176, N899D;Y900W;Q903L)
# Summary of the method: as §1
# PUM1 PUF domain R6-TFQ = molecular target: T2, PUM1 PUF domain R6-TFQ (Homo sapiens, UniProt Q14671 828-1176, N1043T;Y1044F)
# T2 sequence: T1 sequence with Q216T, W217F, S220Q
# Summary of the method: as §1
# PUM1 PUF domain R5-QRD = PUM1 PUF domain R5-QRD (Homo sapiens, UniProt Q14671 828-1176, C1007Q;Q1011D)
# Summary of the method: as §1
# PUM1 PUF domain R7-CHP = PUM1 PUF domain R7-CHP (Homo sapiens, UniProt Q14671 828-1176, S1079C;N1080H;E1083P)
# Summary of the method: as §1
# PUM1 PUF domain R5-LFR = PUM1 PUF domain R5-LFR (Homo sapiens, UniProt Q14671 828-1176, C1007L;R1008F;Q1011R)
# Summary of the method: as §1
# PUM1 PUF domain R6-CFK = molecular target: T3, PUM1 PUF domain R6-CFK (Homo sapiens, UniProt Q14671 828-1176, N1043C;Y1044F;Q1047K)
# T3 sequence: T1 sequence with Q216C, W217F, S220K
# Summary of the method: as §1
# PUM1 PUF domain R4-ALC = PUM1 PUF domain R4-ALC (Homo sapiens, UniProt Q14671 828-1176, N971A;H972L;Q975C)
# Summary of the method: as §1
# PUM1 PUF domain R3-VRL = PUM1 PUF domain R3-VRL (Homo sapiens, UniProt Q14671 828-1176, C935V;Q939L)
# Summary of the method: as §1
# PUM1 PUF domain R4-YRC = PUM1 PUF domain R4-YRC (Homo sapiens, UniProt Q14671 828-1176, N971Y;H972R;Q975C)
# Summary of the method: as §1
# PUM1 PUF domain R4-SIG = PUM1 PUF domain R4-SIG (Homo sapiens, UniProt Q14671 828-1176, N971S;H972I;Q975G)
# Summary of the method: as §1
# PUM1 PUF domain R4-DHS, sequence (Q14671 828-1176 N971D/Q975S): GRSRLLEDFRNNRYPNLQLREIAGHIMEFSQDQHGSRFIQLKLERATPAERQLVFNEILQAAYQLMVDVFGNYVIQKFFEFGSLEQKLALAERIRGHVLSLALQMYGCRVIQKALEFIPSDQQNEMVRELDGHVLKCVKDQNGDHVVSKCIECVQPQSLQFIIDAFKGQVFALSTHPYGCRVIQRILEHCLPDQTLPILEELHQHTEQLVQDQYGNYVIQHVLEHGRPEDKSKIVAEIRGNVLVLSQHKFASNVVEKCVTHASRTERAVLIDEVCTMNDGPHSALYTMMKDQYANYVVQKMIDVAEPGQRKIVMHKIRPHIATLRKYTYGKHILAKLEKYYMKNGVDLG
# PUM1 PUF domain R5-RGK, sequence (Q14671 828-1176 C1007R/R1008G/Q1011K): as the sequence (Q14671 828-1176 N971D/Q975S) above, with D144N, S148Q, C180R, R181G, Q184K counted along it
sequence,measurement,setting,value
GGCUAGAACUAGUGGAUCCCCCGGCGCCCGGCGGCUCGAGCCCGGGUAAGUGGAAAUAGUCUGCAUGCCGCCGGGCGCCAUGCCUGCAGGUCGACUCUAGAAAACAUG,binding signal,PUM1 PUF domain R6-QWS,3.82 log2 enrichment (interaction score)
GGCUAGAACUAGUGGAUCCCCCGGCGCCCGGCGGCUCGAGCCCGGGUAAGUGUAAUUAGUCUGCAUGCCGCCGGGCGCCAUGCCUGCAGGUCGACUCUAGAAAACAUG,binding signal,PUM1 PUF domain R3-RSG,3.59 log2 enrichment (interaction score)
same,binding signal,PUM1 PUF domain R3-RDK,2.64 log2 enrichment (interaction score)
same,binding signal,PUM1 PUF domain R3-HRR,0.15 log2 enrichment (interaction score)
GGCUAGAACUAGUGGAUCCCCCGGCGCCCGGCGGCUCGAGCCCGGGUAAGUGUUAAUAGUCUGCAUGCCGCCGGGCGCCAUGCCUGCAGGUCGACUCUAGAAAACAUG,binding signal,PUM1 PUF domain R5-HCR,2.43 log2 enrichment (interaction score)
same,binding signal,PUM1 PUF domain R5-RGK,3.44 log2 enrichment (interaction score)
same,binding signal,PUM1 PUF domain R5-MYG,3.99 log2 enrichment (interaction score)
GGCUAGAACUAGUGGAUCCCCCGGCGCCCGGCGGCUCGAGCCCGGGUAAGUGUAUAUAGUCUGCAUGCCGCCGGGCGCCAUGCCUGCAGGUCGACUCUAGAAAACAUG,binding signal,PUM1 PUF domain R4-SNI,3.45 log2 enrichment (interaction score)
same,binding signal,PUM1 PUF domain R4-DHS,5.89 log2 enrichment (interaction score)
same,binding signal,PUM1 PUF domain R4-SPY,1.88 log2 enrichment (interaction score)
GGCUAGAACUAGUGGAUCCCCCGGCGCCCGGCGGCUCGAGCCCGGGUAAGUGUAAAAAGUCUGCAUGCCGCCGGGCGCCAUGCCUGCAGGUCGACUCUAGAAAACAUG,binding signal,PUM1 PUF domain R2-DWL,6.44 log2 enrichment (interaction score)
GGCUAGAACUAGUGGAUCCCCCGGCGCCCGGCGGCUCGAGCCCGGGUAAGUGAAAAUAGUCUGCAUGCCGCCGGGCGCCAUGCCUGCAGGUCGACUCUAGAAAACAUG,binding signal,PUM1 PUF domain R6-TFQ,6.64 log2 enrichment (interaction score)
GGCUAGAACUAGUGGAUCCCCCGGCGCCCGGCGGCUCGAGCCCGGGUAAGUGUGAAUAGUCUGCAUGCCGCCGGGCGCCAUGCCUGCAGGUCGACUCUAGAAAACAUG,binding signal,PUM1 PUF domain R5-QRD,5.16 log2 enrichment (interaction score)
same,binding signal,PUM1 PUF domain R5-RGK,1.16 log2 enrichment (interaction score)
GGCUAGAACUAGUGGAUCCCCCGGCGCCCGGCGGCUCGAGCCCGGGUAAGUCUAAAUAGUCUGCAUGCCGCCGGGCGCCAUGCCUGCAGGUCGACUCUAGAAAACAUG,binding signal,PUM1 PUF domain R7-CHP,2.32 log2 enrichment (interaction score)
GGCUAGAACUAGUGGAUCCCCCGGCGCCCGGCGGCUCGAGCCCGGGUAAGUGUAAGUAGUCUGCAUGCCGCCGGGCGCCAUGCCUGCAGGUCGACUCUAGAAAACAUG,binding signal,PUM1 PUF domain R3-RSG,1.02 log2 enrichment (interaction score)
same,binding signal,PUM1 PUF domain R3-HRR,2.66 log2 enrichment (interaction score)
GGCUAGAACUAGUGGAUCCCCCGGCGCCCGGCGGCUCGAGCCCGGGUAAGUGUACAUAGUCUGCAUGCCGCCGGGCGCCAUGCCUGCAGGUCGACUCUAGAAAACAUG,binding signal,PUM1 PUF domain R4-SNI,2.5 log2 enrichment (interaction score)
same,binding signal,PUM1 PUF domain R4-DHS,3.02 log2 enrichment (interaction score)
GGCUAGAACUAGUGGAUCCCCCGGCGCCCGGCGGCUCGAGCCCGGGUAAGUGUCAAUAGUCUGCAUGCCGCCGGGCGCCAUGCCUGCAGGUCGACUCUAGAAAACAUG,binding signal,PUM1 PUF domain R5-HCR,2.3 log2 enrichment (interaction score)
same,binding signal,PUM1 PUF domain R5-RGK,2.71 log2 enrichment (interaction score)
GGCUAGAACUAGUGGAUCCCCCGGCGCCCGGCGGCUCGAGCCCGGGUAAGUGUAAAUAGUCUGCAUGCCGCCGGGCGCCAUGCCUGCAGGUCGACUCUAGAAAACAUG,binding signal,PUM1 PUF domain R5-LFR,2.2 log2 enrichment (interaction score)
same,binding signal,PUM1 PUF domain R4-DHS,4.49 log2 enrichment (interaction score)
same,binding signal,PUM1 PUF domain R6-CFK,3.27 log2 enrichment (interaction score)
same,binding signal,PUM1 PUF domain R4-ALC,3.15 log2 enrichment (interaction score)
same,binding signal,PUM1 PUF domain R4-SPY,3.88 log2 enrichment (interaction score)
same,binding signal,PUM1 PUF domain R3-VRL,3.56 log2 enrichment (interaction score)
same,binding signal,PUM1 PUF domain R6-QWS,3.91 log2 enrichment (interaction score)
same,binding signal,PUM1 PUF domain R5-MYG,1.26 log2 enrichment (interaction score)
same,binding signal,PUM1 PUF domain R4-YRC,4.13 log2 enrichment (interaction score)
same,binding signal,PUM1 PUF domain R4-SIG,3.64 log2 enrichment (interaction score)
